# Test results published in PubChem BioAssay (NCI).
# The panel holds about 79,000 compounds, 15% with a hit somewhere; the sample as a whole holds those more often. A number with no mark means an inactive call. The source made the active and inactive calls. Cut-off read from the data, not from the text of the source: active = growth inhibition above about 70%; inactive = the rest.
# Test: NCI Yeast Anticancer Drug Screen. Data for the rad18 strain (AID 177)
# Conditions: S. cerevisiae rad18 mutant growth inhibition; at 33.0 µM; active compounds read high
# In short: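 Readout: growth inhibition vs vehicle controls. Cells: genetically altered yeast strain, DNA repair defect.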
row,Compound,growth inhibition
1,C=C[C@H]1CN2CC[C@H]1C[C@@H]2[C@@H](O)c1ccnc2ccccc12,-17%
2,O=c1c2ccccc2[se]n1-c1cccnc1,42%
3,CC12CCC(C1)C(C)(C)C2OC(=O)c1ccccc1N (stereo not drawn),9%
4,OC1(c2ccccc2)CC2CCC(C1)N2CCCC(O)(c1ccccc1)c1ccccc1 (stereo not drawn),28%
5,COC(=O)C(F)C(Br)C(=O)OC (stereo not drawn),92% (active)
6,CCCCCCCCCC[Se]C#N,63%
7,CNCC(O)c1ccc(O)c(O)c1.[Pt].c1ccc([PH+](c2ccccc2)c2ccccc2)cc1.c1ccc([PH+](c2ccccc2)c2ccccc2)cc1,80% (active)
8,Nc1nc(N)c(-c2ccc(Cl)c(Cl)c2)c(CP(Cl)(Cl)(Cl)Br)n1,79% (active)
9,CC1CC(C)CC(C)C(O)/C(C#N)=C/C=C/CC(C2CCCC2C(=O)O)OC(=O)CC(O)C(C)C1 (stereo not drawn),97% (active)

# Same assay, conditions: S. cerevisiae rad18 mutant growth inhibition; at 100.0 µM; active compounds read high
row,Compound,growth inhibition
1,C=C[C@H]1CN2CC[C@H]1C[C@@H]2[C@@H](O)c1ccnc2ccccc12,-28%
2,O=c1c2ccccc2[se]n1-c1cccnc1,58%
3,CC12CCC(C1)C(C)(C)C2OC(=O)c1ccccc1N (stereo not drawn),54%
4,OC1(c2ccccc2)CC2CCC(C1)N2CCCC(O)(c1ccccc1)c1ccccc1 (stereo not drawn),57%
5,COC(=O)C(F)C(Br)C(=O)OC (stereo not drawn),98% (active)
6,CCCCCCCCCC[Se]C#N,98% (active)
7,CNCC(O)c1ccc(O)c(O)c1.[Pt].c1ccc([PH+](c2ccccc2)c2ccccc2)cc1.c1ccc([PH+](c2ccccc2)c2ccccc2)cc1,96% (active)
8,Nc1nc(N)c(-c2ccc(Cl)c(Cl)c2)c(CP(Cl)(Cl)(Cl)Br)n1,74% (active)
9,CC1CC(C)CC(C)C(O)/C(C#N)=C/C=C/CC(C2CCCC2C(=O)O)OC(=O)CC(O)C(C)C1 (stereo not drawn),97% (active)
